Bioassay records from PubChem.
HCT116 bCat-KO = beta-catenin-lacking colon tumor cell growth suppression. HCT116 beta-catenin knockout viability, CellTiter-Glo, 60 h; stronger effect = lower value. viability, % at 10 µM. 1.5% of 140,000 active. AID 818;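 active = viability at or under a set limit, the compound median less 4 SD, cut at about 6% in these data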;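 also: 0% = Hyamine 1622 control at 20 µM and 100% = untreated cell control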
L major viab = inhibitors of Leishmania major promastigote growth; Leishmania major promastigotes, resazurin fluorescence viability; inhibition, % at 10 µM; 9% of 200,000 active; AID 1063; in the data active = inhibition above about 50%;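 also: promastigotes grown with compound for 44 hours at 28 °C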
Insulin prom inh = TRM-6 insulin promoter activity inhibition; TRM-6 cells (human fetal islet line), insulin promoter-eGFP reporter, imaging; reporter expression induced with tamoxifen; inhibition, % at 2 µM; 0.9% of 130,000 active; AID 1273;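 active = inhibition above the mean plus 3 SD, with well images judged a real hit on visual review, cut at about 60% in these data, passing the limit was not always enough; inconclusive = inhibition over the cutoff but images rejected on review; inactive = inhibition not above the cutoff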
PTEN del growth = growth suppressors of cells with PTEN tumor suppressor deletion. HCT116 PTEN-null viability, CellTiter-Glo, 60 h; stronger effect = lower value. viability, % at 10 µM. 1.2% of 140,000 active;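 active = viability at or below a set limit, 4 SD under the median of all tested compounds, cut at about 3.7% in these data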;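 also: PTEN knockout HCT116 line with beta catenin targeted HCT116 as companion control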
Ins promoter up = MIN6 insulin promoter up-regulation; MIN6 insulin promoter-GFP reporter, high-content imaging; stronger effect = higher value; AID 1625; z-score at 5 µM; 0.3% of 190,000 active;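 active = z-score above 3 at 5 µM with at least 500 cells counted in the well; inconclusive = wells under 500 cells, flagged as cytotoxic or low count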
Autophagy mod = alters autophagy in cells; MEF GFP-LC3 puncta imaging; test concentration mostly 10 µM; calls only at 10 µM (by protocol); 0.98% of 190,000 active; AID 463193;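 active = percentage of spot-positive cells more than 3 SD above its plate mean, without a fluorescence outlier flag or 80% toxicity; inconclusive = no clear call, values can overlap the other calls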;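 also: spot-positive cell cutoff set from DMSO-treated cells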
An asterisk follows results filed as active; i = inactive; ? = inconclusive; · = not tested or not shown; + = active, no number. Compounds with a hit are over-represented: about 9.6% of the library has one in this group of screens.

SMILES	HCT116 bCat-KO	L major viab	Insulin prom inh	PTEN del growth	Ins promoter up	Autophagy mod
CCCN(CCC)S(=O)(=O)c1ccc(N2CCCC2=O)c([N+](=O)[O-])c1	89.7	-5.3	16.7	99.5	-0.18	i
O=C(NCCO)Nc1ccc2nc(-c3ccco3)c(-c3ccco3)nc2c1	·	7.6	·	·	0.61	i
CCOC(=O)c1[nH]c(C)c(C(=O)NCc2ccccn2)c1C	97.4	-3.6	48.0	110.6	-0.03	i
Cc1cc([N+](=O)[O-])ccc1N=Nc1c(N)[nH]n(-c2ccccc2)c1=O	·	-4.8	11.1	·	0.3	i
Cc1cc(F)ccc1N1CCC(N2CCN(CCC(C)C)C(CCO)C2)CC1 (configuration not stated)	·	94.9*	·	·	-0.3	i
COc1ccc(S(=O)(=O)N2CCCCC2)cc1NC(=O)c1ccc2c(c1)OCO2	82.9	78.3*	-32.1	90.8	-0.07	i
Cn1c(=NC(=O)C2CC2)sc2cccc(F)c21	92.4	-3.3	·	90.5	-0.22	i
Cc1csc(NC(=O)CSc2nnc(-c3ccncc3)n2C)n1	98.0	17.3	·	103.5	·	i
Cc1c(NC(=O)COc2cccc3c2OC(C)(C)C3)c(=O)n(-c2ccccc2)n1C	·	-3.4	-40.0	·	0	i
COc1ccc(/C(C)=N/OCC(=O)N=Nc2c(O)[nH]c3ccc(Br)cc23)cc1	28.1	-4.7	33.3	33.1	-0.19	i
CCOc1cc(CNCC2CCCN2CC)cc(Cl)c1OC (configuration not stated)	·	2.4	-345.0	·	·	i
O=C(c1ccc2c(c1)OCO2)C1CCCN(Cc2ccc3nsnc3c2)C1 (configuration not stated)	·	91.8*	·	·	0.79	i
CSCCC(NC(=O)C12CC3CC(CC(C3)C1)C2)C(=O)OCC(=O)c1ccc(C)cc1 (configuration not stated)	101.4	-4.6	·	99.3	·	i
COc1ccc(CCNC(=O)COc2ccc(-c3ccccc3)cc2)cc1OC	81.2	-4.9	·	78.7	-0.04	i
CCOc1c(Br)cc(CNc2ccc3c(c2)OCCO3)cc1OC	13.8	8.7	-83.3	18.6	-1.4	i
O=C(NCc1ccco1)/C(=C/c1ccc(C(F)(F)F)cc1)c1nc2ccccc2[nH]1	58.5	84.5*	29.7	43.7	0.39	i
O=C(Nc1cccc2ccccc12)c1ccc([N+](=O)[O-])s1	3.9*	100.3*	-31.2	3.1*	0.27	i
O=C(CN(C(=O)CSc1nnc(COc2ccccc2)o1)c1ccc(F)cc1)NC1CCCCC1	54.9	52.4*	-60.0	48.4	-0.04	i
CCc1ccc(N(CC(=O)Nc2nc3ccc(C)cc3s2)S(=O)(=O)c2c(C)noc2C)cc1	28.3	51.6*	·	22.8	0.19	i
C/C(=N\NC(=S)NC1CCCCC1)c1cccc(Br)c1	91.9	0.2	·	84.0	-0.03	i
N/C(Cc1ccc([N+](=O)[O-])cc1)=N\OC(=O)c1ccc(Br)o1	96.7	-5.6	71.4*	91.7	-0.25	i
CCN(c1ccccc1)S(=O)(=O)c1ccc(C(=O)OC(C)C(=O)NCCC2=CCCCC2)cc1 (configuration not stated)	91.8	95.7*	5.1	91.5	-0.16	i
CC(=O)OCC1O[C@@H](O[C@@H]2C[C@H]3C(C)(C)[C@H](OC(C)=O)CC[C@]3(C)[C@H]3CC[C@]45C[C@]4(CC[C@H]5[C@@H](C)C[C@@H](O)[C@H](O)C(C)(C)O)[C@@]32C)[C@H](O)[C@@H](O)[C@@H]1O (some centres not stated)	1.1*	10.9	0.0	1.0*	-2.42	i
Cc1cccc(Cn2c(O)c(N=NC(=S)Nc3ccccc3F)c3ccccc32)c1	·	96.7*	·	·	-2.23	i
COCCn1nnnc1CN(CCc1ccccc1)Cc1cc2cc(OC)ccc2[nH]c1=O	·	13.6	-53.3	·	·	i
SMILES	HCT116 bCat-KO	L major viab	Insulin prom inh	PTEN del growth	Ins promoter up	Autophagy mod
O=C(Nc1nnc(CSCc2ccccc2F)s1)c1cccc([N+](=O)[O-])c1	83.5	94.9*	6.7	92.4	-0.45	i
CC/C(=N/Nc1cccc(C)c1)c1cnnc(SC)n1	61.8	25.7	-41.7	63.2	-0.08	+
CCCS(=O)(=O)c1nc(S(=O)(=O)c2ccc(C)cc2)c(NCc2ccc3c(c2)OCO3)s1	89.7	61.8*	22.6	86.6	0.57	i
O=C(C[n+]1cc(-c2ccc(Cl)c(Cl)c2)n2c1CCC2)N1c2ccccc2Sc2ccccc21	75.4	53.8*	-23.5	67.9	-0.59	i
C#CCNC(=O)C1=C[C@@H](C2CC2)C[C@@H](OCc2ccc(CO)cc2)O1	·	-0.8	·	·	0.35	i
O=C(/C=C/Nc1nccs1)C(F)(F)Cl	·	4.6	·	·	-1.16	i
CCOC(=O)N1CCN(C(=O)c2ccc(CSc3ccc(Cl)cc3)cc2)CC1	·	22.0	0.0	·	0.28	i
CN(C)S(=O)(=O)c1cccc(NC(=O)CNCC2CCCCC2)c1	·	84.4*	44.4	·	0.41	i
O=[N+]([O-])c1cc(CN2CCCC2)c2cccnc2c1O	94.0	11.4	5.3	88.2	0.51	i
O=C(N/N=C/c1cn(-c2ccccc2)nc1-c1ccccc1)c1ccco1	101.0	19.8	·	101.1	-4.01	i
CN(C)C(=O)CSc1n[nH]c(=O)[nH]c1=O	·	-5.2	·	·	-0.32	i
COc1cc(C2Nc3cc(Cl)c(S(N)(=O)=O)cc3S(=O)(=O)N2)ccc1OCc1ccccc1 (configuration not stated)	100.7	4.2	-27.0	94.1	0.58	i
CC1(C)CC(=O)C=C(N2CCN(C3=CC(=O)CC(C)(C)C3)CC2)C1	·	·	·	·	0.28	·
O=C1C2CC=CCC2C(=O)N1c1ccc(NCCc2cccc(F)c2)c([N+](=O)[O-])c1 (configuration not stated)	95.0	60.6*	11.5	89.4	0.29	i
COc1ccccc1NC(=O)C1=C(C)Nc2nnnn2C1c1ccccn1 (configuration not stated)	93.4	85.5*	0.0	86.3	0.22	i
O=c1c2cc(NC(=S)NCCN3CCCCCC3)ccc2nc2n1CCCCC2	·	7.3	·	·	0.52	i
COc1cc2c(cc1OC)C(Cc1ccc(O)cc1)N(C)CC2 (configuration not stated)	35.5	-2.7	-21.4	38.3	-0.25	i
Cn1c(N)c(S(=O)(=O)NCc2ccccc2Cl)c(=O)n(C)c1=O	·	4.7	-20.0	·	0.32	i
Fc1cccc(Nc2nc(-c3ccncc3)nc3ccccc23)c1	83.3	60.8*	18.8	81.3	-1.04	i
COC(=O)c1ccc(NC(=S)N(Cc2cccnc2)Cc2ccco2)cc1	·	100.2*	16.7	·	-1.27	i
CC(=O)Nc1ccc(-c2nnc(SCc3c(C)cc(C)cc3C)n2C)cc1	91.6	76.1*	·	85.6	0.23	i
COc1cc(/C=C2/C(=O)ON=C2c2ccccc2)ccc1O	68.3	87.6*	0.0	61.1	-0.2	i
COc1ccc(CCN2CN(S(=O)(=O)c3ccc(OC)cc3)c3nc4ccccc4nc32)cc1	103.7	85.2*	-6.9	99.0	-0.09	i
O=C(Cn1cc[n+](CC(=O)c2ccccc2)c1)c1ccccc1	79.3	-5.5	-20.0	75.3	-0.14	i
O=C(CNC(=O)c1ccc(S(=O)(=O)N2CCCC2)cc1)N/N=C/c1ccc(F)cc1	·	54.5*	-44.4	·	-1.06	i
CCC(NC(=O)C1(C)CC1(Br)Br)c1ccc(C)cc1 (configuration not stated)	78.0	25.9	-59.5	91.7	·	i
Cc1ccc(OCCn2nc3ccccc3n2)c(C)c1	86.2	4.8	48.0	90.6	-6.61	i
